In publication PMC5540273 (PLoS ONE, 2017):

Assays:
Details in all cases: concentration: 1 μM, replicates: in singlicate; n = 1
CAMK2D = test system: CAMK2D
CAMK2G = test system: CAMK2G
CAMK4 = test system: CAMK4
CAMKK1 = test system: CAMKK1
CAMKK2 = test system: CAMKK2
CASK = test system: CASK
CDC2L1 = test system: T1, CDC2L1
T1 construct: gene CDK11B

CDC2L2 = test system: CDC2L2
CDC2L5 = test system: T2, CDC2L5
T2 construct: gene CDK13

CDK11 = test system: T3, CDK11
T3 construct: gene CDK19
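Note: KINOMEscan kinase panel screen.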

| SMILES | %Inh (CAMK2D) [%] | %Inh (CAMK2G) [%] | %Inh (CAMK4) [%] | %Inh (CAMKK1) [%] | %Inh (CAMKK2) [%] | %Inh (CASK) [%] | %Inh (CDC2L1) [%] | %Inh (CDC2L2) [%] | %Inh (CDC2L5) [%] | %Inh (CDK11) [%] |
| --- | --- | --- | --- | --- | --- | --- | --- | --- | --- | --- |
| Cc1cccc(-c2nc(Nc3ccc4[nH]nnc4c3)c3ccccc3n2)n1 [GW867587] | 0 | 0 | 0 | 0 | 0 | 4 | 0 | 0 | 0 | 0 |
| Fc1cccc(COc2ccc(Nc3ncnc4cc[nH]c34)cc2Cl)c1 | 9 | 11 | 0 | 11 | 0 | 0 | 17 | 11 | 0 | 26 |
| Fc1cccc(COc2ccc(Nc3ncnc4sc(-c5ccc[nH]5)cc34)cc2Cl)c1 [GW707818] | 7 | 0 | 5 | 0 | 16 | 15 | 20 | 15 | 0 | 5 |
| CSc1nn2c(=O)cc(N3CCOCC3)nc2n1Cc1cccc(Cl)c1Cl [GSK2347225] | 21 | 25 | 0 | 13 | 23 | 2 | 0 | 9 | 0 | 8 |
| COc1ccc(NC(=O)Nc2ccc(C)c(-c3ccc(C(=O)Nc4ccncc4)cc3)c2)cc1 [GSK1398475] | 0 | 22 | 0 | 3 | 20 | 0 | 0 | 34 | 0 | 4 |
| O=C(Nc1ccccc1)Nc1ccc(Oc2ccc3nccn3n2)cc1 | 0 | 14 | 29 | 0 | 14 | 7 | 0 | 8 | 0 | 0 |
| CC(C)N1CCC(n2cnc(-c3ccc(F)cc3)c2-c2ccnc(N)n2)CC1 [SB-223132] | 1 | 4 | 0 | 21 | 6 | 0 | 5 | 19 | 0 | 10 |
| CN1CCC(n2cnc(-c3ccc(F)cc3)c2-c2ccnc(NC3CCNCC3)n2)CC1 [SB-229482] | 7 | 0 | 7 | 14 | 26 | 20 | 0 | 8 | 31 | 0 |
| FC(F)(F)c1cc(Nc2nccc(-c3c(-c4ccc(Cl)cc4)nn4ncccc34)n2)ccc1Cl [GW829351] | 0 | 0 | 0 | 2 | 0 | 11 | 0 | 0 | 0 | 0 |
| c1ccc(-c2ccc3c(-c4ccnc(Nc5ccc6c(c5)OCCO6)n4)cnn3n2)cc1 [GW818941] | 0 | 10 | 0 | 0 | 0 | 0 | 0 | 3 | 0 | 9 |
| CC(=O)Nc1n[nH]c2ncc(-c3ccccc3)cc12 [SB-548492] | 0 | 17 | 0 | 0 | 4 | 0 | 0 | 14 | 21 | 0 |
| O=C(Nc1n[nH]c2nc(-c3ccco3)c(Br)cc12)c1ccc(CN2CCCC2)cc1.O=C(O)[C@H](O)[C@@H](O)C(=O)O [SB-742352] | 0 | 0 | 0 | 0 | 0 | 0 | 0 | 0 | 0 | 0 |
| O=C(Nc1ccccc1F)NC1CCN(c2ccnc(Nc3ccc(F)cc3)n2)C1 (centres unmarked) [GSK1379722] | 0 | 12 | 0 | 0 | 3 | 17 | 0 | 0 | 0 | 19 |
| COc1ccc(Nc2nccc(N3CCC(NC(=O)c4cccc(NC(C)=O)c4)C3)n2)cc1 (centres unmarked) [GSK1379732] | 8 | 26 | 3 | 0 | 26 | 13 | 0 | 11 | 0 | 15 |
| C[C@@H]1CCN(C(=O)CO)C[C@@H]1N(C)c1ncnc2[nH]ccc12 | 0 | 13 | 20 | 4 | 11 | 0 | 0 | 0 | 0 | 6 |
| Cl.O=S(=O)(c1cccc(F)c1)c1ccc(Nc2ncnc3cc(Br)sc23)cc1Cl [GSK306886] | 9 | 0 | 0 | 0 | 20 | 47 | 3 | 20 | 0 | 0 |
| COC(=O)c1c(-c2ccccc2)c2cc(Cl)ccc2c(=O)n1Cc1ccc(S(C)(=O)=O)cc1 | 5 | 9 | 0 | 0 | 14 | 0 | 10 | 10 | 29 | 0 |
